Results reported in the supplement of paper PMC6992640.
± gives the standard deviation of the averaged measurements.

Columns and labels:
Assay in all cases: cell viability (% of vehicle); higher = less cytotoxic
Conditions in all cases: 10 µM; 72 h
[1] = tested on: HCI01 (cells of a triple-negative basal-like breast cancer xenograft)
[2] = tested on: HCI03 (cells of an ER-positive luminal breast cancer xenograft)
[3] = tested on: HCI09 (cells of a triple-negative luminal androgen receptor type breast cancer xenograft)
[4] = tested on: HCI11 (cells of an ER-positive luminal breast cancer xenograft)
[5] = tested on: HCI13 (cells of an ER-positive luminal breast cancer xenograft)
[6] = tested on: HCI16 (cells of a triple-negative basal-like breast cancer xenograft)
[7] = tested on: UCD52 (cells of a triple-negative basal-like breast cancer xenograft)
[8] = tested on: WHIM2 (cells of a triple-negative basal-like breast cancer xenograft)
[9] = tested on: WHIM30 (cells of a triple-negative basal-like breast cancer xenograft)
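Further: PDX cells carrying CMV promoter-driven luciferase, viability read as total photon flux per second by IVIS imaging following D-luciferin, vehicle control 0.1% DMSO.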

Row | SMILES | cell viability [1] | cell viability [2] | cell viability [3] | cell viability [4] | cell viability [5] | cell viability [6] | cell viability [7] | cell viability [8] | cell viability [9]
1 | OC(Cn1cncn1)(Cn1cncn1)c1ccc(F)cc1F [Fluconazole hydrate] | 116 ± 7.6 | 109 | 99.4 ± 25 | 89.7 | 138 ± 7.4 | 101 | 93.5 ± 5.6 | 99.1 ± 9.9 | 127 ± 21
2 | CC(Cc1ccc(O)c(O)c1)(NN)C(=O)O (stereo unspecified) [Carbidopa] | 116 ± 20 | 122 | 121 ± 20 | 79.8 | 119 ± 14 | 149 | 124 ± 9.1 | 81.6 ± 11 | 126 ± 6.2
3 | Cc1ccc(C(=O)C(C)CN2CCCCC2)cc1.Cl (stereo unspecified) [Tolperisone HCl] | 118 ± 20 | 118 | 101 ± 3.6 | 92.5 | 47.8 ± 8.8 | 109 | 92.3 ± 8.6 | 130 ± 6.4 | 110 ± 3.9
4 | NS(=O)(=O)Cc1noc2ccccc12 [Zonisamide] | 96.13 ± 0.4 | 136 | 90 ± 5 | 108 | 117 ± 18 | 99.1 | 130 ± 16 | 92.9 ± 7.1 | 129 ± 3.9
5 | CCN(CCO)CCCC(C)Nc1ccnc2cc(Cl)ccc12.O=S(=O)(O)O (stereo unspecified) [Hydroxychloroquine Sulfate] | 71.8 ± 4.6 | 96.6 | 72.2 ± 1.6 | 81.8 | 84.4 ± 8.1 | 86.5 | 71.4 ± 3.8 | 70.8 ± 2.9 | 101.7 ± 0.69
6 | COc1ccc(CC2c3cc(OC)c(OC)cc3CC[N+]2(C)CCC(=O)OCCCCCOC(=O)CC[N+]2(C)CCc3cc(OC)c(OC)cc3C2Cc2ccc(OC)c(OC)c2)cc1OC.O=S(=O)([O-])c1ccccc1.O=S(=O)([O-])c1ccccc1 (stereo unspecified) [Cisatracurium Besylate] | 177 ± 73 | 129 | 102 ± 17 | 109 | 80.4 ± 3.9 | 129 | 119 ± 6.3 | 65.1 ± 7.3 | 120 ± 7
7 | CCn1cc(C(=O)O)c(=O)c2ccc(C)nc21 [Nalidixic acid] | 86 ± 19 | 114 | 96.6 ± 10 | 92.1 | 113 ± 3 | 103 | 79 ± 6.3 | 87.7 ± 7.2 | 112 ± 12
8 | CC(CCC(=O)O)C1CCC2C3C(O)CC4CC(O)CCC4(C)C3CCC12C (stereo unspecified) [Chenodeoxycholic Acid] | 114 ± 38 | 104 | 66 ± 10 | 103 | 41.5 ± 4.3 | 102 | 97.13 ± 0.54 | 115 ± 23 | 146 ± 3.2
9 | Nc1nc(=O)c2nc(CNc3ccc(C(=O)NC(CCC(=O)O)C(=O)O)cc3)cnc2[nH]1 (stereo unspecified) [Folic acid] | 103 ± 21 | 118 | 97.5 ± 12 | 85.3 | 101 ± 2.8 | 117 | 92.4 ± 23 | 96.1 ± 4.2 | 101 ± 8.4
10 | Nc1ccc(S(=O)(=O)Nc2ncccn2)cc1 [Sulfadiazine] | 131 ± 9.1 | 126 | 158 ± 83 | 103 | 153 ± 29 | 101 | 95.5 ± 16 | 101 ± 21 | 118 ± 18
11 | NC(N)=Nc1nc(CSCCC(N)=NS(N)(=O)=O)cs1 [Famotidine] | 120 ± 16 | 127 | 103 ± 8.7 | 98.9 | 149 ± 20 | 98.6 | 78.5 ± 6.2 | 85.9 ± 6.1 | 165 ± 4.1
12 | NC(=O)CC[C@H](N)C(=O)O [L-Glutamine] | 85.6 ± 8.7 | 92.8 | 92.2 ± 25 | 87.4 | 101.1 ± 0.78 | 97.3 | 82.9 ± 3.6 | 104 ± 3.9 | 70.6 ± 7.1
13 | CCCc1nn(C)c2c(=O)nc(-c3cc(S(=O)(=O)N4CCN(C)CC4)ccc3OCC)[nH]c12.O=C(O)CC(O)(CC(=O)O)C(=O)O [Sildenafil Citrate] | 116 ± 2.8 | 144 | 96 ± 15 | 118 | 130 ± 23 | 94.4 | 88.2 ± 4 | 83.8 ± 4.8 | 53.9 ± 10
14 | CC(C)n1c(C=CC(O)CC(O)CC(=O)O)c(-c2ccc(F)cc2)c2ccccc21 (stereo unspecified) [Fluvastatin] | 91.2 ± 13 | 130 | 65.7 ± 18 | 162 | 192 ± 10 | 109 | 59.3 ± 12 | 48.9 ± 2.5 | 139 ± 14
15 | CC1=C2N=C(C=C3N=C(C(C)=C4[N-]C(C)(C5N=C1C(C)(CCC(=O)NCC(C)OP(=O)([O-])OC1C(CO)OC(n6cnc7cc(C)c(C)cc76)C1O)C5CC(N)=O)C(C)(CC(N)=O)C4CCC(N)=O)C(C)(CC(N)=O)C3CCC(N)=O)C(C)(C)C2CCC(N)=O.[CH3-].[Co+3] (stereo unspecified) [Methylcobalamin] | 81.6 ± 13 | 132 | 112 ± 14 | 91.1 | 112 ± 2.5 | 106 | 112 ± 9.1 | 91.3 ± 23 | 106.57 ± 0.028
16 | CC(=O)O.C[C@H](N)C(=O)O.NCCCC[C@H](N)C(=O)O.N[C@@H](CCC(=O)O)C(=O)O.N[C@@H](Cc1ccc(O)cc1)C(=O)O [glatiramer acetate] | 94.3 ± 13 | 136 | 108 ± 11 | 108 | 171 ± 16 | 125 | 118 ± 10 | 95.9 ± 38 | 145 ± 6.9
17 | CN1C(C(=O)Nc2ccccn2)=C(O)c2sc(Cl)cc2S1(=O)=O [Lornoxicam] | 95.2 ± 8.9 | 111 | 84.7 ± 25 | 85.6 | 82.4 ± 9.6 | 98.4 | 86.2 ± 5.5 | 112 ± 2.6 | 99.1 ± 6.5
18 | CCOC(=O)C(CCc1ccccc1)NC1CCc2ccccc2N(CC(=O)O)C1=O.Cl (stereo unspecified) [Benazepril HCl] | 107 ± 11 | 159 | 130 ± 41 | 93.5 | 196 ± 40 | 161 | 130 ± 7.6 | 107 ± 13 | 170 ± 22
19 | COC(=O)Nc1nc2ccc(C(=O)c3ccc(F)cc3)cc2[nH]1 [Flubendazole] | 104 ± 3.6 | 103 | 103 ± 2.5 | 81.8 | 102 ± 8.7 | 140 | 80.3 ± 3.1 | 139 ± 36 | 106.1 ± 0.14
